FLuc inh = Firefly luciferase inhibition profiling of diverse chemical library using quantitative high-throughput screening; Luciferin 4-monooxygenase (Photinus pyralis), P08659; purified P. pyralis luciferase, luminescence, biochemical; Potency, µM (series often up to 115 µM), hits mostly inhibitors; 2.5% of 76,000 active; AID 1347043, 2019; further: nearly all actives have a fitted effect of over 65% in size
Target sequence (P08659 whole entry, looked up): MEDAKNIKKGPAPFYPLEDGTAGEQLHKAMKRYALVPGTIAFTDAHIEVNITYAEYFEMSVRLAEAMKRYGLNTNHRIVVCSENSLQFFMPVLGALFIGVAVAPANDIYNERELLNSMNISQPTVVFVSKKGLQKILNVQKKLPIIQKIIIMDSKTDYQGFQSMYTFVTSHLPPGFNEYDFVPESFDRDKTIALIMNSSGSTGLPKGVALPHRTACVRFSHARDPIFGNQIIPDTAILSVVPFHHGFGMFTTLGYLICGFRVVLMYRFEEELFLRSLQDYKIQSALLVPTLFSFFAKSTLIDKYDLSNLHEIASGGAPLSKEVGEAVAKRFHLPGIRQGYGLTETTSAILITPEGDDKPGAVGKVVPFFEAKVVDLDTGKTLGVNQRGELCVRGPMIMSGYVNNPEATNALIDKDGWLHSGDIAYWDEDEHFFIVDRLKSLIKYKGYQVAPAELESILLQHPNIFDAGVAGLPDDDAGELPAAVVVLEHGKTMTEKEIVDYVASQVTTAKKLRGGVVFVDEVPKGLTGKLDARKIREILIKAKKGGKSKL
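Purified P. pyralis luciferase (10nM final) in 50mM Tris acetate pH 7.5, 10mM Mg acetate, 0.01% Tween-20, 0.05% BSA with 10uM D-luciferin and 10uM ATP. Compounds titrated qHTS. Luminescence imaged on CCD.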
NPR1 antag = Natriuretic polypeptide receptor (hNpr1) antagonism - Primary qHTS; Atrial natriuretic peptide receptor 1 (Homo sapiens), P16066; HEK293 hNpr1 GloSensor cGMP, ANP-stimulated luminescence; Potency, µM (series often up to 46.3 µM), without a hit: top-dose activity change, negative = inhibition, most hits filed as inhibitors; 1.6% of 76,000 active; calls by dose curve; further: nearly all actives have a fitted effect of over 60% in size
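Compound pre-incubated 30 min at room temperature on GloSensor-loaded HEK293 cells stably carrying hNpr1 and the pGS-40F cGMP biosensor. Stimulation uses hNppA at 0.1 nM final; luminescence is taken at baseline and 20 min post-agonist.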
HEK cytotox = Cytotoxic Profiling in HEK 293 Cell Line of Diverse Libraries Using Quantitative High-Throughput Screening; HEK 293 viability, ATP luminescence (CellTiter-Glo), 48-72 h; 6.6% of 94,000 active; Potency, µM (top dose mostly 115 µM), for inactives: at the highest dose activity change, negative = cytotoxicity, hits mostly inhibitors; further: nearly all actives have a fitted effect of over 60% in size
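Cytotoxicity was scored by loss of ATP-coupled luminescence (CellTiter-Glo) in HEK 293 cells. Compound treatment ran 48 or 72 hr at 37 degree Celsius, 5% CO2, 95% humidity.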
SNCA expr inhib = Primary qHTS assay for inhibitors of alpha-synuclein gene (SNCA) expression | Potency, µM (series often up to 57.2 µM), for inactives: top-dose activity change, negative = inhibition, hits mostly inhibitors | AID 1671194, 2021 | 0.17% of 140,000 active | HEK-293 SNCA-luciferase knock-in, luminescence, 24 h;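 further: plate controls were DMSO cells for no effect and cell-free wells for full effect; nearly all actives have a fitted effect of over 45% in size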
HEK293 viab = GF-AFC viability counterscreen for inhibitors of alpha-synuclein gene (SNCA) expression; HEK-293-SNCA-luc viability, GF-AFC fluorescence, 24 h; Potency, µM (highest dose often 57.1 µM), inactives show top-dose activity change, negative = cytotoxicity, most hits filed as cytotoxic; AID 1671193, 2021; 0.12% of 150,000 active;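 further: 0% = DMSO-treated cells and -100% = medium-only wells without cells; nearly all actives have a fitted effect of over 30% in size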
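HEK-293-SNCA-luc cells (1500/well) plated 24 h, then exposed 24 h to a dilution series; GF-AFC added 30 min at 37C, fluorescence 405/540 nm; normalised to medium-only and DMSO wells, Hill fit.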
3T3 cytotox = Cytotoxic Profiling in NIH 3T3 Cell Line of Diverse Libraries Using Quantitative High-Throughput Screening; NIH 3T3 viability, CellTiter-Glo ATP luminescence, 48-72 h; Potency, µM (highest dose often 96.7 µM), for the others: at the top dose activity change, negative = cytotoxicity, actives largely listed as inhibitors; 4.3% of 94,000 active; AID 1345082, 2018; further: nearly all actives have a fitted effect of over 55% in size
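First NIH 3T3 cells are plated at 400 cells/well; next compound is pinned in; then plates incubate 48 or 72 hr at 37 °C; finally CellTiter-Glo is added and luminescence read after 10 min.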
Starred values were filed as active, the others as inactive; i = inactive; ? = inconclusive; / = no result given; ! = not confirmed by another sample; [ ] = dose if it differs, or a comment. This is a sample that favours compounds with a hit; in the whole collection about 7.4% have one here. Unless noted, the call rests on the fitted dose curve; in most records, active means well fitted curve in the direction sought with a large enough effect; inconclusive means small, poorly fitted or top-dose-only effect, or another doubt; inactive means no such curve, though single readings can be large; an effect the other way counts as inactive or inconclusive. Unless noted, on the % scale 0 is the no-effect control and ±100 the full control effect; potency means the concentration at half of the fitted maximal effect.

SMILES | FLuc inh | NPR1 antag | HEK cytotox | SNCA expr inhib | HEK293 viab | 3T3 cytotox
Cc1nn(-c2ccc(F)cc2)c(C)c1[C@@H]1C=C[C@@H](NC(=O)NC(C)C)C1 | 63µM* | ? | ? | 44%[87.6 µM] | -12%[87.6 µM] | ?
COc1ccc(C(=O)N2CCC(n3cc(-c4nc(-c5ccccc5)no4)nn3)C2)cc1 (stereo not given) | ? | ? | ? | 9% | -12% | ?
COCCCNC(=O)c1nc2nc(-c3ccccc3)c(Cl)cc2n1C | i | -6%[70.6 µM] | ? | -5%[87.6 µM] | -2%[87.6 µM] | ?
COc1ccc(CNC(=O)C2CCN(C(=O)c3ncn4c3COC(c3ccccc3)C4)CC2)cc1 (stereo not given) | 16µM* | -15% | -2% | 73% | 4% | -1%
Cc1cnc(C2CCN(Cc3ccc(F)cc3F)C2)n1Cc1ccccc1 (stereo not given) | / | / | ? | -26% | 1% | ?
O=C(COc1ccccc1)N1CCCCC1c1nc(CCOCC2CCOCC2)no1 (stereo not given) | / | / | ? | -3% | -13% | -27%
Cc1ccc2nc(C3CCN(Cc4ccccc4)CC3)[nH]c(=O)c2c1 | i | 3% | -7% | 7% | 3% | 3%
CN1CCC(N(Cc2ccccc2)[C@@H]2C[C@@H]3CO[C@H](c4ccccc4)C[C@@H]3C2)CC1 | / | / | ? | / | / | 14µM*
CCc1nc2c(c(-c3ccc(Cl)cc3)n1)CCN([S+](=O)([O-])c1ccccc1)CC2 | i | -16% | 35µM* | 23% | 10% | ?
O=C(O)C1(c2ccccc2)CCN(S(=O)(=O)c2cccs2)CC1 | / | / | -4% | 4% | -2% | ?
CNC(=O)c1cc(C2CC2)nc2onc(C3CCCN3C(=O)c3ccccc3C)c12 (stereo not given) | / | / | -18% | / | / | -12%
CCOCCNC(=O)c1cc(-c2cccc(C(F)(F)F)c2)c2cccn2n1 | / | / | ? | -21% | -15% | ?
CCOc1ccccc1C(=O)N1CCN(c2cc(-c3ccc(Cl)cc3)[nH]n2)CC1 | i | -28% | 35µM* | -15% | -12% | 18µM*
O=C(NCC(F)F)c1nc2cccnc2n(Cc2ccccc2)c1=O | / | / | ? | 12%[87.6 µM] | -4%[87.6 µM] | ?
O=C(NCc1ccc(F)cc1)c1ccc2nnc(-c3cc(C(F)(F)F)cc(C(F)(F)F)c3)n2c1 | / | / | ? | ? | -10% | 35µM*
C#CCNC(=O)c1cc(-c2cccc(C(F)(F)F)c2)nc2c1cnn2C | / | / | ? | / | / | 10µM*
O=C(c1ccc(Cl)cc1)N1CCN(c2ccc3nnc(-c4ccccc4)n3n2)CC1 | / | / | ? | / | / | 45µM*
CCn1ccc(C(=O)NC2CCCN(c3cc(-c4ccc(Cl)cc4)[nH]n3)C2)n1 (stereo not given) | 35µM* | -15% | ? | 53% | -17% | ?
C=C1C(=O)OC2/C=C(\C)CC/C=C(\C)CC(OC(C)=O)C12 (stereo not given) | / | / | / | / | 34% | /
COc1ccc(-c2cc(N3CCC(NC(=O)c4cccc(C)c4)C3)n[nH]2)cc1 (stereo not given) | i | 1% | ? | ? | -13% | -17%
CN(CCCN1CCCCCC1)c1nc(-c2ccncc2)nc2c1cnn2C | i | 10% | ? | ? | ? | 32µM*
CN1CCOc2c(C(=O)NCc3cccnc3)cc(-c3ccccc3F)cc21 | i | 3%[70.6 µM] | 100µM* | -9%[87.6 µM] | ? | ?
O=C1NCCCCCCN(Cc2cccc(F)c2)[C@H]2CCC[C@@H]12 | i | -15% | 79µM* | ? | -9% | ?
COc1ccc(C(=O)N2CCC(C(=O)N3CCC4(CC3)CC(=O)Nc3ccccc3O4)C2)cc1 (stereo not given) | / | / | -22% | ? | ? | -33%
COc1cccc(-c2ncc3c(n2)OCCN(c2cccc(C(F)(F)F)c2)C3=O)c1 | 2µM* | -24%[70.6 µM] | ? | -16%[87.6 µM] | -18%[87.6 µM] | ?

High-throughput results deposited in PubChem BioAssay by National Center for Advancing Translational Sciences (NCATS).
